# Measurements taken from PubChem BioAssay (NCI).
# This is part of a sample that, as a whole, favours compounds with a hit. Of some 83,000 tested, about 20% had one in any assay.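 Values shown are percent growth following 48 h exposure of cells in 96-well plates to a single concentration of compound; below 10 was considered active.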 A number with no mark means an inactive call. Calls of active or inactive are those of the source.
# System: SF-295 CNS
# Experiment: NCI-60 one-dose screen, 48 h (100 = growth as untreated, 0 = no growth, -100 = all killed)
# Details: 10 µM
row,Compound,growth
1,O=C(NO)c1ccc(Cn2ccc3c(Nc4ccccc4)ncnc32)cc1,-67.5% (active)
2,N#Cc1ccc(-c2nn(-c3ccc(C(=O)O)cc3)cc2CNc2cccc(Br)c2)cc1,42.5%
3,O=C(c1ccc(Cl)cc1)C1[C@H](c2ccccc2Br)[C@@H](c2ccccc2)NC12C(=O)Nc1ccccc12 (some centres not stated),12.9%
4,CC1(C)CC[C@]2(C(=O)Nc3ccccc3)CC[C@]3(C)C(=CC[C@@H]4[C@@]5(C)CC[C@H](N)C(C)(C)[C@@H]5CC[C@]43C)[C@H]2C1,52.7%
5,CC(=C(c1ccc(OCCCN(C)C)cc1)c1ccc(OCCCN(C)C)cc1)c1ccccc1,-92.8% (active)
6,Cc1ccc(/C=C/C(=O)c2ccc(S(=O)(=O)NCCNc3nc(Nc4ccc(F)cc4)nc(N(C)C)n3)cc2)cc1,37.7%
7,COc1ccc(C(=O)Nc2sc3c(c2C#N)CCC(=O)C3)cc1C(F)(F)F,-15.4% (active)
8,COc1ccc2nc(Cl)c(-c3cc(-c4ccccc4)nc(=S)[nH]3)cc2c1,50.9%
9,Cc1ccc(-c2cc(C(=O)N=Nc3c(O)[nH]c4ccccc34)c3ccccc3n2)cc1,94.3%
10,C#Cc1ccc(S(=O)(=O)Nc2cccc(-c3csc(NC(C)=O)n3)c2)cc1,66.1%
11,CC(C)C1=C[C@@]23CC[C@@H]4[C@](C)(CCC[C@]4(C)C(=O)NCc4ccccc4)[C@H]2C[C@@H]1[C@H]1C(=O)CCC(=O)[C@H]13,83.1%
12,COc1ccc(C(=O)NC(=S)N2CCN(c3ncnc4c3cnn4-c3ccccc3)CC2)cc1,57.8%
13,C[C@H]1[C@H](C)CC[C@]2(COC(=O)CCC(=O)NCC#CCN3CCNCC3)CC[C@]3(C)C(=CC[C@@H]4[C@@]5(C)CCCNC(C)(C)[C@@H]5CC[C@]43C)[C@H]12,28.1%
14,CC[C@@]1(O)C(=O)OCc2c1cc1n(c2=O)Cc2c-1nc1cc(F)c(C)c3c1c2[C@@H](N)CC3,-0.789% (active)
15,Cc1cccc2cc(-c3cc(-c4ccccc4)nc(=S)[nH]3)c(Cl)nc12,64.7%
16,Cc1ccc(CNC(=O)Cc2ccc3c(c2)CN(C2CCC(=O)NC2=O)C3=O)cc1 (configuration not stated),6.35% (active)

row,Compound,growth
1,CONC[C@]1(C)C=C2C(=O)[C@](C)(O)C3(CC3)C(C)=C2[C@H]1O,-9.33% (active)
2,CC1(C)CC[C@]2(C(=O)N3CCOCC3)CC[C@]3(C)C(=CC[C@@H]4[C@@]5(C)CC[C@H](NCO)C(C)(C)[C@@H]5CC[C@]43C)[C@H]2C1,-87.2% (active)
3,NS(=O)(=O)c1ccc(N=Nc2c(O)n(CC(=O)Nc3ccccc3Br)c3ccccc23)cc1,25.8%
4,CNC(=O)c1cccc(N2CCc3c2ccc(NC(=O)Nc2ccc(N4CCN(C)CC4)c(C(F)(F)F)c2)c3F)c1,-97.2% (active)
5,O=C(NCCCCC(c1ccc(F)cc1)c1ccc(F)cc1)NCCCc1cccnc1,18.5%
6,CC(=O)Nc1ccc(-c2cn(-c3cccc(C(=O)Nc4ccc(Cl)c(C(F)(F)F)c4)c3)nn2)cn1,-64.2% (active)
7,CCCS(=O)(=O)c1oc(-c2ccc(F)cc2)nc1S(=O)(=O)c1ccc(F)cc1,78.2%
8,O=C(Cn1nc(-c2ccccc2)ccc1=O)NN1C(=O)c2ccccc2C1=O,96.5%
9,CC(=O)NCC1=C(C)C=C2C(=O)[C@](C)(O)C3(CC3)C(C)=C21,-14.5% (active)
10,CCN1CCN(Cc2ccc(C(=O)Nc3cccc(-c4cn(-c5ccc6oc(=O)ccc6c5)nn4)c3)cc2C(F)(F)F)CC1,-100% (active)
11,CCOP(=O)(OCC)O[C@H]1CCC(=O)[C@@H]2[C@H]1[C@H]1C[C@@H]3[C@@]4(C)CCCC(C)(C(=O)OC)[C@@H]4CC[C@@]23C=C1C(C)C (some centres not stated),69.1%
12,O=C1Nc2ccc(F)cc2/C1=C/c1cccc(OCc2ccccn2)c1,24.3%
13,CC1=N/C(=C\c2ccc(N(C)C)cc2)C(=O)N1CCc1ccc(S(N)(=O)=O)cc1,99.7%
14,O=C(Nc1ccc(I)cc1F)c1cc(-c2ccc(F)cc2F)ccc1O,-37.7% (active)
15,C/C(=N\NC(N)=S)c1ccc(Nc2nc(SC(C)C)nc(-c3ccccc3)c2C#N)cc1,44.3%
16,COc1ccc2c(c1)N=C(C(=O)O)/C2=C/c1sc(Nc2ccc(O)cc2)nc1O,76.5%
